The panel holds about 79,000 compounds, 15% with a hit somewhere; the sample as a whole holds those more often. A number with no mark means an inactive call. The source made the active and inactive calls. Cut-off read from the data, not from the text of the source: active = growth inhibition above about 70%; inactive = the rest.

This test can be described thus: NCI Yeast Anticancer Drug Screen. Data for the wt1 strain (AID 149).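 Note: 0% = growth of vehicle-treated wt1 cultures.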 Conditions: S. cerevisiae wt1 strain (SPY 50644) growth inhibition, active compounds read high. On the procedure: Growth inhibition of yeast strains with defined genetic alterations is measured as a screen for potential anti-cancer activity. Selected strains with alterations in DNA damage repair or cell cycle control were exposed to compounds and growth inhibition was measured relative to vehicle treated controls. The strain used in this assay is wt1

For the molecule `O=c1[nH]c(=O)n(CCCO)cc1F`, the growth inhibition was -32% (at 1.2 µM); 0% (at 3.7 µM); -9% (at 11.0 µM); 4% (at 33.0 µM); -4% (at 100.0 µM).

Take `C[n+]1c(-c2ccc(NC(=O)c3ccc(C(=O)Nc4ccc(-c5cn6ccccc6[n+]5C)cc4)cc3)cc2)cn2ccccc21`: the growth inhibition runs as follows: (at 1.2 µM) 5%; (at 3.7 µM) 3%; (at 11.0 µM) 13%; (at 33.0 µM) 70% (active); (at 100.0 µM) 92% (active).

With `CNC(=O)OCc1c(COC(=O)NC)c(C)n(-c2ccc(Cl)c(Cl)c2)c1C`, the growth inhibition (at 1.2 µM) was -51%; the growth inhibition (at 3.7 µM) is -53%; the growth inhibition (at 11.0 µM) is -54%; the growth inhibition (at 33.0 µM) is 97% (active); the growth inhibition (at 100.0 µM) was 99% (active).

In the case of `c1ccc(N/N=C2\CC(c3ccccc3)Oc3ccccc32)cc1` (stereo not given), the growth inhibition (at 1.2 µM) was -1%; the growth inhibition (at 3.7 µM) is 0%; the growth inhibition (at 11.0 µM) is -3%; the growth inhibition (at 33.0 µM) is -2%; the growth inhibition (at 100.0 µM) is -2%.

For the molecule `O=C(O)/C=C\C(=O)NNc1ccc(Br)cc1`, the growth inhibition reads like this: (at 1.2 µM) 2%; (at 3.7 µM) 97% (active); (at 11.0 µM) 99% (active); (at 33.0 µM) 99% (active); (at 100.0 µM) 99% (active).

For the molecule `CN(C)c1ccc(/C=C/c2ccnc3ccc4ccccc4c23)cc1`, the growth inhibition (at 1.2 µM) is -6%; the growth inhibition (at 3.7 µM) is -9%; the growth inhibition (at 11.0 µM) was -6%; the growth inhibition (at 33.0 µM) was 34%; the growth inhibition (at 100.0 µM) was 48%.

Regarding `CCOC(=O)C1=C(C)NC(C)=C(C(=O)OCC)C1c1ccc(Cl)cc1`, the growth inhibition (at 1.2 µM) was -23%; the growth inhibition (at 3.7 µM) is -10%; the growth inhibition (at 11.0 µM) is 33%; the growth inhibition (at 33.0 µM) was 60%; the growth inhibition (at 100.0 µM) is 94% (active).

As to `CCCCCCCCCCCCCCCCOCC(Cl)COP(=O)(O)OP(=O)(O)OCC1OC(n2cnc3c(N)ncnc32)C(O)C1O` (stereo not given), the growth inhibition runs as follows: (at 1.2 µM) 21%; (at 3.7 µM) 35%; (at 11.0 µM) 46%; (at 33.0 µM) 54%; (at 100.0 µM) 51%.
